Screening results: PubChem, several laboratories
Platelet DG rel – inhibitors of platelet dense granule secretion, primary screen, cell-based, MLPCN, human platelets. human platelet-rich plasma, SFLLRN dense granule ATP release, luminescence. inhibition, %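 (compounds screened at 7.5 µM in platelet-rich plasma)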. actives 0.22% (n = 300,000);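 active = mean replicate score, as percent of positive control, at or above 50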
SENP8 block-1 – SENP8 protease inhibitors, primary screen, biochemical, luminescence | AID 2540, 2010 | actives 1.2% (n = 330,000) | inhibition, % at 10 µM | Sentrin-specific protease 8 (Homo sapiens), Q96LD8 | purified SENP8, Z-RLRGG-aminoluciferin cleavage; in the data active = inhibition above about 50%
Target sequence (Q96LD8 whole entry, looked up): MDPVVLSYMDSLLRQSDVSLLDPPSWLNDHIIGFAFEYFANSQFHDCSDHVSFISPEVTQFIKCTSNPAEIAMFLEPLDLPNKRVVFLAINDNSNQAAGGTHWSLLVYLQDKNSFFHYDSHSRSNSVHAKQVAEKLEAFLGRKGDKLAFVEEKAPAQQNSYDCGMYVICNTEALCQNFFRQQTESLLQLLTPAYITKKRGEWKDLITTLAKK
SENP7 block – SENP7 protease inhibitors, primary screen, biochemical, luminescence, uHTS. Sentrin-specific protease 7 (Homo sapiens), Q9BQF6. recombinant SENP7, Z-RLRGG-aminoluciferin luminescence, 40 min. inhibition, % at 5 µM. actives 1.5% (n = 330,000). AID 434973, 2010;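 active = inhibition above about 50% at the single test dose, limit read from the data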;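 note: plate controls were DMSO with enzyme for no effect and no enzyme buffer wells for full effect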
Target sequence (Q9BQF6 706-1050 limits assumed): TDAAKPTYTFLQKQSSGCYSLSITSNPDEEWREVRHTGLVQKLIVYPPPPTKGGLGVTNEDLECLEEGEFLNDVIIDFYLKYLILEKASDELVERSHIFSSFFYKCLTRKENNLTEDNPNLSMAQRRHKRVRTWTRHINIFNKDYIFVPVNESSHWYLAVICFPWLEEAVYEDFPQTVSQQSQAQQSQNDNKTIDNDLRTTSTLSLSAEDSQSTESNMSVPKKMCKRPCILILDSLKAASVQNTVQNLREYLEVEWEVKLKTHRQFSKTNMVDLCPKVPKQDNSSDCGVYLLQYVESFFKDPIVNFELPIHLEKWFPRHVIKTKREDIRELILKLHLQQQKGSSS
SENP8 block-2 – human SENP8 protease inhibitors, primary screen, biochemical, fluorescence, Nedd8 protein substrate, uHTS; AID 602440, 2012; recombinant SENP8; actives 0.64% (n = 360,000); Sentrin-specific protease 8 (Homo sapiens), Q96LD8; inhibition, % at 20 µM; in the data active = inhibition mostly above about 40%, no sharp cut-off; inactive = mostly below about 27%
SENP6 inh – SENP6 protease inhibitors, primary screen, biochemical, luminescence, uHTS; Sentrin-specific protease 6 (Homo sapiens), Q9GZR1; Recombinant SENP6 catalytic domain, aminoluciferin luminescence; inhibition, % at 10 µM; actives 1.8% (n = 330,000);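 active = inhibition above about 50% at the single tested dose, limit read from the data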;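 note: plate controls were DMSO wells with enzyme for no effect and DMSO wells lacking enzyme for full effect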
HSP90 refold inh – HSP90 inhibitors, primary screen, cell lysate, luminescence; Heat shock protein HSP 90 (rabbit reticulocyte lysate; luciferase refolding); Rabbit reticulocyte lysate, luciferase refolding luminescence, 3 h; inhibition, % at 5.6 µM; actives 0.91% (n = 290,000); AID 1789, 2009;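 active = inhibition above the screen-wide mean plus 3 SD, computed separately per campaign, cut at about 16% in these data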;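 note: 0% = DMSO wells and 100% = 60 µM geldanamycin wells; inhibitors lower the luminescence because luciferase stays unfolded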
SENP8 conf – SENP8 protease inhibitors, retest, confirmation, biochemical, luminescence, single concentration; shares compounds with SENP7 block; Recombinant SENP8, Z-RLRGG-aminoluciferin luminescence, 60 min; inhibition, % at 12.5 µM; actives 40% (n = 6,200); AID 488912, 2010;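 active = mean inhibition across replicates above about 50%, limit read from the data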
SENP6 confirm – SENP6 protease inhibitors, confirmation, biochemical, luminescence, single concentration. shares compounds with SENP7 block. recombinant SENP6, Z-RLRGG-aminoluciferin luminescence. inhibition, % at 12.5 µM. actives 58% (n = 6,200). AID 488915, 2010
SENP7 conf – SENP7 protease inhibitors, retest, confirmation, biochemical, luminescence, single concentration; shares compounds with SENP7 block; recombinant SENP7, Z-RLRGG-aminoluciferin luminescence, 40 min; inhibition, % at 12.5 µM; actives 69% (n = 6,200); AID 488917, 2010
Casp3 SENP sel – caspase-3 protease inhibitors, confirmation, selectivity assay for SENP inhibitor project, biochemical, single concentration; AID 488918, 2010; inhibition, % at 12.5 µM; purified caspase-3, Z-DEVD-aminoluciferin luminescence, 60 min; actives 60% (n = 6,200); shares compounds with SENP7 block;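 active = mean inhibition above about 50%, limit read from the data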;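 note: plate controls were enzyme with DMSO for no effect and wells without caspase-3 for full effect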
Target sequence (P42574 28-227 limits assumed): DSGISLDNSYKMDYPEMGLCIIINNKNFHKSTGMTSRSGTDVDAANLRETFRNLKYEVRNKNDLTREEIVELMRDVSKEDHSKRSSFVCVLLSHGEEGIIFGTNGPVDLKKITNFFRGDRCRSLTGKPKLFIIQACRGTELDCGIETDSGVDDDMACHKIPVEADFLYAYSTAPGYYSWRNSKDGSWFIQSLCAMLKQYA
Luc interf – luminescence interference (SENP counter-screen). AID 488919. inhibition, % at 12.5 µM. Pre-incubated SENP8/Z-RLRGG-aminoluciferin, luciferase luminescence interference. actives 39% (n = 6,200). shares compounds with SENP7 block;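 active = mean inhibition above about 50% when retested at one dose, limit read from the data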;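 note: plate controls were DMSO wells with completed reaction for no effect and substrate without enzyme for full effect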
Starred values were filed as active, the others as inactive; i = inactive; nt = not tested or not shown. Shown are actives, neighbours in structure and some others; about 2.8% of the full set was active somewhere.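 Rule for the calls, unless noted: active = mean inhibition above about 50% in the one-dose retest (limit read from the data); inactive = the rest.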

SMILES | Platelet DG rel | SENP8 block-1 | SENP7 block | SENP8 block-2 | SENP6 inh | HSP90 refold inh | SENP8 conf | SENP6 confirm | SENP7 conf | Casp3 SENP sel | Luc interf
Cc1ccc(-c2ccc(CCC(=O)O)o2)cc1 | -3.4 | 19.1 | 25.1 | -1.1 | 57.7* | 1.7 | 73.8* | 70.1* | 85.5* | 61.0* | 75.7*
C(=N\Nc1ccccn1)/c1ccc2c(c1)OCCO2 | 9.4 | 71.6* | 83.2* | -4.3 | 85.6* | 4.5 | 81.2* | 80.1* | 96.6* | 84.1* | 16.7
O=C(NCCS(=O)(=O)c1ccc(Br)cc1)c1c(F)cccc1F | -14.9 | -4.5 | 11.2 | 16.0 | -6.3 | -2.3 | nt | nt | nt | nt | nt
O=C1C2CC=CCC2C(=O)N1c1ccc(N2CCN(c3ccccn3)CC2)c([N+](=O)[O-])c1 (stereo unspecified) | -3.0 | -4.6 | -4.4 | 9.2 | 1.2 | 0.5 | nt | nt | nt | nt | nt
Cc1ccc(/C(N)=N/OC(=O)c2ccco2)cc1 | 2.4 | 89.2* | 95.4* | 13.0 | 72.9* | 7.8 | 76.1* | 94.8* | 101.7* | 90.8* | 67.6*
COc1ccc2cc(C(=O)NCc3ccco3)c(=O)oc2c1 | 16.3 | -6.9 | -4.7 | i | -11.5 | 0.1 | nt | nt | nt | nt | nt
COC(=O)c1sc2nc3c(cc2c1N)CCCC3 | 1.2 | 56.7* | 74.9* | -403.7 | 20.2 | 1.1 | 5.1 | 72.1* | 91.3* | 76.2* | 50.9*
COc1ccc(OCC(=O)NNC(=S)NC(=O)c2ccc(Br)o2)cc1 | -3.8 | 16.4 | -3.7 | 6.5 | -8.3 | -5.8 | nt | nt | nt | nt | nt
Brc1ccc(OCCN2CCOCC2)cc1 | -4.4 | 3.2 | -1.6 | 5.1 | 21.9 | -3.9 | nt | nt | nt | nt | nt
Cc1cc(-c2ccc(N3CCOCC3)cc2)nc2ccccc12 | 5.9 | -5.5 | 7.6 | -412.6 | 7.6 | -0.3 | nt | nt | nt | nt | nt
O=C(COc1ccc(Cl)cc1)Nc1cccc(-c2ccc(N3CCOCC3)nn2)c1 | 12.6 | 11.8 | 68.2* | -5.7 | 54.3* | nt | 11.9 | 19.5 | 22.8 | 14.5 | 0.2
CSc1ccc(S(=O)(=O)N2CCC(C(=O)Nc3ccccc3C(F)(F)F)CC2)cc1 | 1.9 | 1.7 | -5.6 | 3.7 | -1.2 | 10.6 | nt | nt | nt | nt | nt
O=[N+]([O-])c1ccccc1/C=C/c1ccc2ccccc2n1 | 4.3 | 85.0* | 81.5* | 11.0 | 88.2* | -1.7 | 93.5* | 93.4* | 100.1* | 79.4* | 47.4
Cc1nn(-c2ccc(Cl)cc2Cl)c(=O)c2ccccc12 | -7.2 | 2.3 | -3.7 | 12.4 | -9.8 | -5.5 | nt | nt | nt | nt | nt
Cc1cccc(C(=O)N2CCN(S(=O)(=O)N3CCCCCC3)CC2)c1 | -8.0 | 5.1 | 9.1 | 2.6 | -4.3 | 6.0 | nt | nt | nt | nt | nt
CS(=O)(=O)c1ccc2nc(NC(=O)c3cccc([N+](=O)[O-])c3)sc2c1 | 37.4 | 95.4* | 96.6* | -14.3 | 94.5* | -1.8 | 98.1* | 98.7* | 102.5* | 97.0* | 78.1*
O=C(/C=C/c1c(Cl)cccc1Cl)NCCCn1ccnc1 | -5.6 | -12.0 | -5.9 | 10.2 | -36.7 | nt | nt | nt | nt | nt | nt
CC(C1SC(=S)NC1=O)C1SC(=S)NC1=O (stereo unspecified) | nt | nt | nt | 5.3 | nt | nt | nt | nt | nt | nt | nt
CCN1CCN(c2nnc(-c3ccc(C)cc3)c3ccccc23)CC1 | -2.3 | -4.1 | -5.6 | 15.5 | -10.6 | -2.5 | nt | nt | nt | nt | nt
COc1ccc(/C=C2/C(=O)C(C)(C(C)C)CCC2C)cc1 (stereo unspecified) | -2.1 | 32.8 | -8.4 | 23.5 | -1.4 | -2.4 | nt | nt | nt | nt | nt
Cc1ccc(C2NC(=S)N3C(c4ccc(C)cc4)NC(=S)N23)cc1 (stereo unspecified) | nt | nt | nt | 5.3 | nt | nt | nt | nt | nt | nt | nt
O=C(c1cnn(-c2ccccc2)c1)c1cc(Br)ccc1O | nt | -13.2 | -3.7 | 23.9 | -7.3 | nt | nt | nt | nt | nt | nt
O=C(c1ccc2nc[nH]c2c1)N1CCN(c2ncc(C(F)(F)F)cc2Cl)CC1 | 8.8 | 7.1 | -8.0 | 16.1 | 8.1 | -0.6 | nt | nt | nt | nt | nt
Cc1ccc(Nc2nc3nonc3[nH]c2=O)cc1C | -7.6 | 47.8 | 38.9 | 6.9 | 70.4* | -3.7 | 65.3* | 62.3* | 80.4* | 64.2* | 71.7*
O=C(c1cnn(-c2cccc(F)c2)c1)c1ccccc1O | 6.6 | 57.8* | 67.9* | 12.1 | 71.1* | -6.6 | 15.7 | 72.1* | 83.6* | 55.5* | 11.5
SMILES | Platelet DG rel | SENP8 block-1 | SENP7 block | SENP8 block-2 | SENP6 inh | HSP90 refold inh | SENP8 conf | SENP6 confirm | SENP7 conf | Casp3 SENP sel | Luc interf
C/C(=N\NC(=O)c1ccccc1O)C1C(=O)c2ccccc2C1=O | 6.7 | 92.5* | 87.1* | 36.1 | 94.1* | -0.7 | 97.9* | 98.5* | 101.5* | 89.3* | 74.1*
CC(C)(C)NC(=O)N1CCn2cccc2C1c1ccccc1F (stereo unspecified) | 10.7 | 3.6 | 96.5* | -1.0 | -23.6 | -9.5 | 1.4 | 7.9 | 7.6 | 8.0 | 6.3
COc1ccc(C(=O)c2cc3ccc(O)cc3oc2=O)cc1 | 14.6 | 95.5* | 96.7* | -275.4 | 99.6* | 1.0 | 96.3* | 96.9* | 102.5* | 98.4* | 94.9*
COc1cc(CNC(=O)C2CC2)ccc1OCc1ccccc1 | 42.1 | 35.9 | 48.2 | 2.0 | 54.7* | -2.4 | 43.3 | 39.9 | 77.6* | 75.8* | 39.3
Cc1ccc(Oc2cc(-n3nc(C)cc3C)ncn2)cc1 | 2.4 | 20.2 | 46.5 | 16.4 | 53.8* | -2.9 | 36.8 | 38.7 | 73.4* | 38.2 | 23.8
CCOC(=O)c1ccc(NC(=O)c2ccccc2C)cc1 | 9.1 | 57.8* | 65.5* | 5.9 | 70.2* | -3.3 | 69.3* | 59.4* | 87.4* | 54.2* | 54.7*
COc1ccc(-n2c(C)c(C)c3c(N)ncnc32)cc1 | 1.3 | -10.0 | -4.6 | -25.1 | -3.9 | 0.5 | nt | nt | nt | nt | nt
CN1CCN(C(=O)c2cccc(-c3cc(O)c4ncccc4c3)c2)CC1 | nt | 6.3 | -4.3 | 10.1 | -4.9 | nt | nt | nt | nt | nt | nt
CC1=NN(C(N)=S)C(=O)C1N=Nc1ccc(C)c(Br)c1 (stereo unspecified) | 1.1 | 92.9* | 77.6* | 18.2 | 95.5* | 1.9 | 61.8* | 53.2* | 43.2 | 68.2* | 35.8
O=C(O)c1ccnc(SCC(=O)c2ccccc2)c1 | -5.1 | 10.2 | 25.6 | 0.4 | 61.1* | -5.1 | 0.1 | -3.3 | 25.8 | 48.1 | 22.8
CCn1c(N)nc2c1c(=O)n(C)c(=O)n2C | -16.7 | 1.4 | -4.1 | 26.4 | -9.3 | -0.7 | nt | nt | nt | nt | nt
